According to PubChem BioAssay:
The source made the active and inactive calls.

What was measured:
[1] = tested on: Human papillomavirus type 1a protein E7 (residues 44-93); assay: HPV1a E7 fragment binders on microarrays, primary screen, biochemical, small-molecule microarray, residues 44-93, 635 nm fluorescence (AID 1108); conditions: small-molecule microarray binding, fluorescence 635 nm; higher = more signal;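 note: E7 fragment applied at 1 µg/mL in TBST for 1 h at 4 C; score combines spot fluorescence with its signal to noise ratio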
[2] = modulators of HCV replicon luciferase signal, primary screen, HCV replication inhibitor project, Huh7 cells, luciferase reporter (AID 1109); conditions: 48 h, higher = more signal;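 note: huh7 hepatoma cells harbouring a luciferase neomycin HCV replicon reporter; luciferase luminescence as measure of HCV replicon replication; test concentration not given here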
[3] = target: Left-right determination factor 2 (Homo sapiens) (UniProt O00292); assay: LEFTY2 binders on small-molecule microarrays, primary screen, biochemical, small-molecule microarray, 635 nm fluorescence scan (AID 1110); conditions: LEFTY2 binding, higher = more signal
[4] = target: Calmodulin-1 (Homo sapiens) (UniProt P0DP23); assay: CALM1 binders on microarrays, EGTA buffer, profiling panel, biochemical, small-molecule microarray, Cy5-labelled CALM1 (AID 1111); conditions: Cy5-CALM1 binding fluorescence, higher = more signal;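 note: labelled calmodulin applied in Tris saline Tween buffer holding calcium plus EGTA and DTT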
[5] = target: Calmodulin-1 (Homo sapiens) (UniProt P0DP23); assay: calcium-bound CALM1 binders on microarrays, profiling panel, artefact control for SMM control-protein annotation, biochemical, small-molecule microarray, Cy5-labelled CALM1, plus calcium (AID 1112); conditions: Cy5-CALM1 binding fluorescence, higher = more signal;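 note: score merges spot fluorescence with signal to noise from triplicate slides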
[6] = small-molecule microarray binders of probe aWnt5a, primary screen, biochemical, biotinylated probe, 635/667 nm fluorescence (AID 1113); conditions: higher = more signal;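 note: score merges 667 nm fluorescence intensity with signal-to-noise per printed feature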
[7] = small-molecule microarray binders of probe aShh, primary screen, biochemical, biotinylated probe, 635/667 nm fluorescence (AID 1114); conditions: higher = more signal;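 note: probe is biotin-labelled aShh protein from a stem cell growth factor screen; measures binding of labelled protein to compounds printed on the slide; score merges feature fluorescence at 667 nm with signal-to-noise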
[8] = small-molecule microarray binders of probe aNog, primary screen, biochemical, biotinylated probe, 635/667 nm fluorescence (AID 1115); conditions: higher = more signal;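 note: probe is biotinylated aNog protein used at 0.15 µg/mL for 1 h at 4 C; z-score combines 667 nm fluorescence of each spot with its signal to noise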
[9] = target: Torsin-1A-interacting protein 1 (Homo sapiens) (UniProt Q5JTV8); assay: LAP1 binders from COS7 cell lysate, primary screen, small-molecule microarray, 635/667 nm fluorescence (AID 1116); conditions: COS7-hLAP1 lysate binding, 635 nm fluorescence, higher = more signal
[10] = target: Alpha-bungarotoxin (Bungarus multicinctus) (UniProt P60615); assay: alpha-bungarotoxin binders on microarray, profiling panel, artefact control for SMM control protein annotation, biochemical, small-molecule microarray, Alexa647 label, 635/667 nm fluorescence (AID 1117); conditions: alpha-BTX-A647 binding fluorescence, higher = more signal
Albumin (Bos taurus) = Albumin (Bos taurus) (UniProt P02769); assay: bovine serum albumin binders on microarray, profiling panel, artefact control for SMM control protein annotation, biochemical, small-molecule microarray, Alexa647 label, 635/667 nm fluorescence (AID 1118); conditions: BSA-A647 binding, fluorescence 635 nm, higher = more signal;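 note: score merges 667 nm emission intensity and signal-to-noise per printed compound spot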
[11] = small-molecule microarray binders of probe aXIP, primary screen, biochemical, NeuroSMM set, 635/667 nm fluorescence (AID 1119); conditions: higher = more signal, called active from +8 up or from −8 down;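 note: probe is the protein aXip251-270 applied at 1 µg/mL to compound-printed slides; binding of probe to printed compounds measured as 667 nm fluorescence plus signal to noise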
[12] = small-molecule binders of probe aNOTCH3, primary screen, biochemical, small-molecule microarray, 635/667 nm fluorescence (AID 1120); conditions: higher = more signal;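 note: probe is a biotin-tagged antibody raised against NOTCH3 rather than NOTCH3 protein; score merges spot fluorescence near 667 nm with spot signal to noise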
[13] = small-molecule binders of probe aNOTCH2, primary screen, biochemical, small-molecule microarray, 635/667 nm fluorescence (AID 1121); conditions: higher = more signal;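 note: score merges feature fluorescence read at 667 nm with its signal to noise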
[14] = target: Carbonic anhydrase 2 (Homo sapiens) (UniProt P00918); assay: CAII small-molecule binders, profiling panel, biochemical, small-molecule microarray, Alexa647-labelled CAII (AID 1122); conditions: CAII-A647 binding fluorescence, higher = more signal
[15] = COS7 lysate on small-molecule microarray, probe aHis, 635 nm (AID 1123); conditions: COS7 cell lysate, fluorescence, higher = more signal;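 note: z-score combines 667nm fluorescence intensity with signal-to-noise per printed compound spot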
[16] = compound binding in COS7 lysate, probe aLAP1, primary screen, cell lysate, small-molecule microarray (AID 1124); conditions: probe aLAP1, fluorescence, higher = more signal;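 note: lysate comes from COS7 cells expressing LAP1 and is applied at 0.3 µg/mL; score merges spot fluorescence near 667 nm with signal-to-noise over triplicate slides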
Sam68 (KHDRBS1) = assay: Sam68 small-molecule binders, primary screen, biochemical, small-molecule microarray, 635 nm fluorescence (AID 1125); conditions: small-molecule microarray binding, higher = more signal;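 note: score merges 667 nm channel intensity with signal to noise over triplicate slides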
[17] = tested on: Chordin-like protein 2 (CHRDL2); assay: CHRDL2 small-molecule binders, primary screen, biochemical, small-molecule microarray, 635 nm fluorescence (AID 1126); conditions: small-molecule microarray binding, fluorescence 635 nm; higher = more signal;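 note: printed compound slides probed with Chrdl2 protein at 4 µg/mL for 1 h at 4 C; score merges 667 nm emission intensity with signal to noise over three replicate slides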
[18] = target: Concanavalin-A (Canavalia ensiformis) (UniProt P02866); assay: ConA small-molecule binders, primary screen, artefact control for SMM control protein annotation, biochemical, small-molecule microarray, Alexa647 label, 635 nm (AID 1127); conditions: ConA-A647 binding fluorescence, higher = more signal;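 note: z combines 667 nm emission intensity with signal-to-noise across three replicate slides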
Sequence of Concanavalin-A (Canavalia ensiformis) (P02866 whole entry, looked up): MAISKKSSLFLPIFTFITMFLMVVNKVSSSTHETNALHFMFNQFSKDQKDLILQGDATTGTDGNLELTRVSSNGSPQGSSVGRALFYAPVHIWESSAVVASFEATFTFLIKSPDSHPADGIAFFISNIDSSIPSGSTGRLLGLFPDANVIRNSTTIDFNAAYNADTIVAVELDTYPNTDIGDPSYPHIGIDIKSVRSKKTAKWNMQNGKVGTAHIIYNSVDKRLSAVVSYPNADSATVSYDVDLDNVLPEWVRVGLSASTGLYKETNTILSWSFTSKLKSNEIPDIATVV

Sequence of Albumin (Bos taurus) (P02769 whole entry, looked up): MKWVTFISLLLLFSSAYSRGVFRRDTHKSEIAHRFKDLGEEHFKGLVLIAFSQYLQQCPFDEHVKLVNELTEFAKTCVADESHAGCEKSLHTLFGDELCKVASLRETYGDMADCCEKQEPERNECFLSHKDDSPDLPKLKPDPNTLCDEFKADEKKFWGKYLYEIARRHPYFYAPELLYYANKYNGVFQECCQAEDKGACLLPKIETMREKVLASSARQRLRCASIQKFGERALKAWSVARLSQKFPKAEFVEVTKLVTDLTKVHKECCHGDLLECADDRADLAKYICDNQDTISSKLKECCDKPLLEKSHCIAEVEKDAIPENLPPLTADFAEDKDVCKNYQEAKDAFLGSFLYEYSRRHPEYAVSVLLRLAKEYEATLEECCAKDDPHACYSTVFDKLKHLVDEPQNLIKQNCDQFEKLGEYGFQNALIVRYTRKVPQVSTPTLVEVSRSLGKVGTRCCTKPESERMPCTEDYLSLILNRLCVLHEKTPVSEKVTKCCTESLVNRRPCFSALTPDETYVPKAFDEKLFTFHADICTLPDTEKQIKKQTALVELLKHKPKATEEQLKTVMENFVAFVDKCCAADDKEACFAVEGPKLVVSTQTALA
Sequence of Torsin-1A-interacting protein 1 (Homo sapiens) (Q5JTV8 whole entry, looked up): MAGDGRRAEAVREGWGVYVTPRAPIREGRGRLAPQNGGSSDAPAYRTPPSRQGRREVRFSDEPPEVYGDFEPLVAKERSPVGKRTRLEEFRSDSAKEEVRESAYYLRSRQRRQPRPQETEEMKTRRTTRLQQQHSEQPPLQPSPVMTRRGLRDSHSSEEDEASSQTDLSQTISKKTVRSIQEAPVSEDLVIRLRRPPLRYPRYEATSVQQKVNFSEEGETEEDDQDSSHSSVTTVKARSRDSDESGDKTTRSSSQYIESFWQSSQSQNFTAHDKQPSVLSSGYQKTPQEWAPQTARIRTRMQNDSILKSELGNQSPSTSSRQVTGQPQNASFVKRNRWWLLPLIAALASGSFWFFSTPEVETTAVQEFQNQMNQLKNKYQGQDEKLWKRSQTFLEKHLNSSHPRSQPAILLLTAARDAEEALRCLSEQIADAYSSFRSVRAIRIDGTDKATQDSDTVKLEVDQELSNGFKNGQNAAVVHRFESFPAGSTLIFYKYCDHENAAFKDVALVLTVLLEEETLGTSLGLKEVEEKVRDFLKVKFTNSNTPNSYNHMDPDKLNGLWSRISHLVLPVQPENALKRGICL
Sequence of Left-right determination factor 2 (Homo sapiens) (O00292 whole entry, looked up): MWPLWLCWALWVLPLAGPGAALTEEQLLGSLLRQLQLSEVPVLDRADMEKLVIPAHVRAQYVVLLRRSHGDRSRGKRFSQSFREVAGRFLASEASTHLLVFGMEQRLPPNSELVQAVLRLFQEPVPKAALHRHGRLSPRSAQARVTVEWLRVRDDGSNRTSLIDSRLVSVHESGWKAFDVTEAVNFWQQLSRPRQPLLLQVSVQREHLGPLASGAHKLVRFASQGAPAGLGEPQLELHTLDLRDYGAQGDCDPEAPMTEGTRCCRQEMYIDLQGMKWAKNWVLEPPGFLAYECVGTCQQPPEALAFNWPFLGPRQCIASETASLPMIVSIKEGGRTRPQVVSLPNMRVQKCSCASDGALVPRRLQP
Sequence of Alpha-bungarotoxin (Bungarus multicinctus) (P60615 whole entry, looked up): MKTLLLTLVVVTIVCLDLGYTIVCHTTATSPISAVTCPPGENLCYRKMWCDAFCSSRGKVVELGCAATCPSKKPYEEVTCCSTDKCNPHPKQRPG

Compound | composite z-score [1] | z-score [2] | composite z-score [3] | composite z-score [4] | composite z-score [5] | composite z-score [6] | composite z-score [7] | composite z-score [8] | composite z-score [9] | composite z-score [10] | composite z-score (Albumin (Bos taurus)) | composite Z-score [11] | composite z-score [12] | composite z-score [13] | composite z-score [14] | composite z-score [15] | composite z-score [16] | composite z-score (Sam68 (KHDRBS1)) | composite z-score [17] | composite z-score [18]
CC1CC/C=C\[C@H]2OC34C=CCN(CCN5CCOCC5)C(=O)[C@H]3N(C(C)CO)C(=O)[C@@H]4C2C(=O)O1 (stereo not given in full) | 0.523 | -0.91 | -0.536 | -0.666 | -1.4 | -0.199 | 0.147 | -0.373 | -0.719 | -0.807 | -0.712 | 0.117 (inactive) | -0.129 | -0.0741 | 0.738 | 1.57 | -0.221 | 0.19 | -0.231 | -0.371
[N-]=[N+]=NC[C@H](Cc1ccccc1)NC(=O)c1ccccc1 | -0.778 | 2.25 | -0.0257 | -0.334 | -0.203 | -0.0269 | -0.0146 | -0.293 | 0.363 | 0.0961 | 0.494 | -0.0662 (inactive) | 0.056 | -0.0783 | 0.294 | 0.12 | -0.0013 | -0.258 | 0.433 | -0.855
COCC(=C=CC[C@@H](O)c1cccc(OCCO)c1)CCO | 0.328 | 0.22 | -0.313 | 0.32 | 0.281 | 0.129 | -0.372 | -0.0987 | 0.69 | 1.73 | 0.682 | 0.0124 (inactive) | -0.0293 | 0.011 | 0.708 | 0.562 | 1.41 | 0.381 | -0.325 | 0.856
CCCCC(=C=CC[C@H](O)c1ccc(OCCO)cc1)C[C@H](O)c1cc(Cl)cc(Cl)c1O | 0.584 | -1.63 | 0.0916 | 0.0258 | -0.0211 | -0.198 | -0.153 | 0.452 | 0.849 | 0.779 | 0.377 | 0.671 (inactive) | -0.0178 | -0.133 | 0.456 | 0.271 | 0.163 | 0.805 | 0.44 | 0.72
COc1cc2c(cc1O)C(c1cccs1)N(Cc1sc3ccccc3c1Cl)CC2 (stereo not given) | 1.48 | -1.7 | 0.659 | 1.66 | 0.334 | -0.0345 | 0.199 | 0.593 | 1.33 | 1.87 | 0.931 | -0.818 (inactive) | 0.173 | 0.0294 | 0.587 | 2.04 | 1.17 | 1.3 | 0.613 | 1.07
CC(C)[C@H]1NC(=O)[C@@]23C(=O)N[C@@H](Cc4ccccc4)C2[C@H](C)[C@@]2(C)O[C@H]2C3/C=C/CCC/C=C/CNC(=O)[C@H](Cc2ccccc2)NC1=O (stereo not given in full) | 1.41 | -0.565 | -0.0883 | -0.773 | -0.806 | -0.148 | -0.156 | -0.455 | -0.148 | -0.498 | 0.347 | -0.0159 (inactive) | -0.213 | -0.131 | 0.427 | 0.892 | -0.0328 | 0.86 | 0.213 | -0.464
COC(=O)C1=CC(CCCO)=CC(c2ccc(CN3CCCC3)cc2)N(Cc2cc3c(cc2Br)OCO3)C=C1C(=O)OC (stereo not given) | 1.39 | -0.803 | 0.688 | 1.9 | 0.795 | 0.212 | 0.839 | -0.603 | 1.48 | 0.853 | 1.04 | 0.339 (inactive) | 0.477 | 0.135 | 0.705 | 1.76 | 0.672 | 1.3 | -0.384 | 0.701
CN1C(=O)C2C=CC(C(O)c3ccc(F)cc3)N(NC(=O)OC(C)(C)C)C2C1=O (stereo not given) | 1.36 | -0.428 | -0.205 | 0.989 | 0.469 | -0.109 | 0.265 | 1.12 | -0.102 | 0.613 | 0.854 | 0.134 (inactive) | 0.0155 | -0.0317 | 0.695 | 2.48 | 0.215 | 1.03 | -1.3 | 0.923
CC(C)[C@H]1NC(=O)[C@@]23C(=O)N[C@@H](Cc4ccccc4)C2[C@H](C)[C@@]2(C)O[C@H]2C3/C=C/C/C=C\CNC(=O)[C@H](Cc2ccccc2)NC1=O (stereo not given in full) | 1.33 | -0.26 | 0.736 | -0.28 | -0.584 | -0.158 | -0.0553 | -0.505 | 0.512 | 0.807 | 0.347 | 0.167 (inactive) | 0.204 | -0.19 | 0.318 | 0.836 | 0.582 | 1.29 | 0.908 | 0.273
Cc1ccc(S[C@]2(C(=O)NCc3ccccc3)CC(=O)N(Cc3cc(C(F)(F)F)cc(C(F)(F)F)c3)[C@@H]2c2ccc(CO)cc2I)cc1 | -0.262 | -0.861 | -1.24 | -0.36 | 0.585 | -0.228 | -0.319 | -0.216 | 0.0893 | -1.05 | -0.618 | -0.244 (inactive) | -0.338 | -0.161 | 0.699 | 0.67 | 0.0779 | -0.191 | -1.77 | -1.54
C=C(/C(=C/C[C@@H](OC(=O)c1ccncc1)c1cccc(OCCO)c1)c1cnc2ccccc2c1)C(C)C | 1.08 | -1.96 | 0.775 | 0.0848 | 0.11 | 0.0215 | -0.0769 | 0.419 | 1.37 | 2.57 | 0.701 | 0.414 (inactive) | 0.178 | -0.0689 | 0.976 | 1.69 | 1.38 | 1.21 | 1.24 | 1.2
